One may read the AC50 as the concentration at which the activity in the assay is half-maximal.

SMILES strings stand for the structures. Activity calls are given as the source filed them. Rule for the calls: active = hit-call score of the fitted dose curve at least 0.9, where 1 is the maximum; inactive = score below 0.9.

Chain of Retinoic acid receptor alpha (Homo sapiens) (P10276 whole entry, looked up): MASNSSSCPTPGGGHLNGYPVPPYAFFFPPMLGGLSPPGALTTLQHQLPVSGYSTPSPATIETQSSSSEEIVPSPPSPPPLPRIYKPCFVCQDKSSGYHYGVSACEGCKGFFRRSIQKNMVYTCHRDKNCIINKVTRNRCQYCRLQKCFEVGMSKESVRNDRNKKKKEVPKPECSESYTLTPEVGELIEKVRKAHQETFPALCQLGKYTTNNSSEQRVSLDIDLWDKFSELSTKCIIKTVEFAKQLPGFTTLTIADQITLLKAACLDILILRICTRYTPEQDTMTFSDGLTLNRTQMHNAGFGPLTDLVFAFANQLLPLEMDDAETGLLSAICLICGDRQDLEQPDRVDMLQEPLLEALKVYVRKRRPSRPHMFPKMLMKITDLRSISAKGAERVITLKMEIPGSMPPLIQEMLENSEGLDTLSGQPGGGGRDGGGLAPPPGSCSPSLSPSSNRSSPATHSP

Tested on in the first experiment: not listed separately
The experiment is described as follows: ATG_AP_2_CIS: Attagene CIS-FACTORIAL HepG2 Assay for human Activator Protein 2 (AP-2) (AID 2282932). Conditions: HepG2 AP-2 cis-reporter, Attagene transcription factor profiling; actives raise or lower the signal. Summed up:
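Multiplexed mRNA reporter assay in HepG2: cis-regulated units report endogenous factor activity after 24 h treatment. Fluorescence from capillary electrophoresis of RT-PCR products gives the signal, with DMSO as baseline.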
For the compound `CC1C(C)(C)C2=C(C(=O)CCC2)C1(C)C` (stereo not given), the outcome was inactive.

In the case of `CCN1CCCC1=O`, the result was inactive.

Turning to `CCCCCCCCCC(C)=O`, the result was inactive.

Tested on in another experiment: not listed separately
The experiment in a line: ATG_BRE_CIS: Attagene CIS-FACTORIAL HepG2 Assay for human Bone Morphogenetic Protein (BMP) Response Element (BRE) (AID 2282933). Conditions: HepG2 BMP response element reporter, Attagene transcription factor profiling; actives raise or lower the signal. Put shortly:
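After a 24 h chemical treatment, transiently transfected HepG2 cells were lysed for RNA; reporter transcripts were quantified by fluorescent RT-PCR and capillary electrophoresis, normalised to DMSO.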
Consider `CCCCOCCOCCOC(C)=O`, for which the compound was classed as inactive.

As to `c1ccc2cnccc2c1`, the compound was classed as inactive.

As for `O=C(C=Cc1ccccc1)OCCc1ccccc1`, the result was inactive.

For the compound `CCC(C)N` (stereo not given), the result was inactive.

In the case of `CCCCCCOC(=O)CCCCC(=O)OCCCCCC`, the call was inactive.

In the case of `CCCC/C=C/C=C\C=O`, the call was inactive.

For `Oc1c(Cl)cc(Cl)c(Cl)c1Cl`, the AC50 is 100 µM (active).

Take `CN(C)c1ccc2nc3ccc(=[N+](C)C)cc-3sc2c1`: the AC50 is 12.2 µM (active).

Turning to `CCC(=O)C1CC(C(C)C)CC=C1C` (stereo not given), the compound was classed as inactive.

As for `O=C1CCCCCCCCCCCN1`, the compound was classed as inactive.

`CC(=O)OCC=C(C)C`: the call was inactive.

Consider `CC(C=O)c1ccccc1` (stereo not given), for which the compound was classed as inactive.

Turning to `N=C1C=CC(=C(c2ccc(N)cc2)c2ccc(N)cc2)C=C1`, the AC50 is 33.4 µM (active).

For the compound `CO[Si](CCCS)(OC)OC`, the call was inactive.

Turning to `CCCCCCCO`, the compound was classed as inactive.

`CC1CCC(=O)C1=O` (stereo not given): the result was inactive.

Consider `CCOC(=O)c1ccc(C)cc1`, for which the compound was called inactive.

With `COC(Cc1ccccc1)OC`, the outcome was inactive.

On to `CC1(C)CCC[C@]2(C)[C@H]3CC(=O)O[C@]3(C)CC[C@@H]12`, for which the compound was classed as inactive.

On to `CCOC(=O)[C@H](O)[C@@H](O)C(=O)OCC`, for which the result was inactive.

For `CCCC=C(C=O)CC`, the result was inactive.

Turning to `O=C(O[C@@H]1Cc2c(O)cc(O)cc2O[C@@H]1c1cc(O)c(O)c(O)c1)c1cc(O)c(O)c(O)c1`, the half-maximal activity concentration (AC50) is 3.86 µM (active).

For the compound `CC1=NN(c2ccc(S(=O)(=O)O)cc2)C(=O)C1N=Nc1ccccc1` (stereo not given), the outcome was inactive.

As for `CC(=O)CCC=C(C)C`, the result was inactive.

For the compound `COc1ccc(C(=O)/C(Br)=C\C(=O)O)cc1`, the outcome was inactive.

`CCOC(=O)CC(=O)c1ccccc1`: the compound was called inactive.

In the case of `CC(c1cc(C(C)(C)C)cc(C(C)(C)C)c1O)c1cc(C(C)(C)C)cc(C(C)(C)C)c1O`, the compound was classed as inactive.

`Cc1ccc(C)c(OCCCC(C)(C)C(=O)O)c1`: the result was inactive.

In the case of `Nc1cccc(N)n1`, the call was inactive.

For `Cc1cc(C)c(C=O)c(C)c1`, the call was inactive.

Turning to `CC1C(C)(C)C2=C(C(=O)CCC2)C1(C)C` (stereo not given), the result was inactive.

Take `CCN1CCCC1=O`: the outcome was inactive.

As for `Oc1ccc(-c2ccccc2)c(Cl)c1`, the AC50 is 33.4 µM (active).

Consider `CCCCCCCCCC(C)=O`, for which the call was inactive.

The next experiment has as its target Retinoic acid receptor alpha (Homo sapiens) (UniProt P10276). The experiment in a line: ATG_DR5_RAR_CIS: Attagene CIS-FACTORIAL HepG2 Assay for human Retinoic Acid Receptor Alpha (RARE), DR5 submotif (AID 2282934).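 For AC50: reporter responds to endogenous RAR alpha beta and gamma in HepG2 not RARA alone.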 Conditions: HepG2 Attagene cis-factorial RARE DR5 reporter, mRNA; actives raise or lower the signal. Put shortly:
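HepG2 cells transiently transfected with multiplexed reporter units; DR5 cis-element drives reporter through endogenous transcription factors. After 24 h dosing, reporter mRNA quantified by RT-PCR, fluorescent labeling, HpaI digestion and capillary electrophoresis; bidirectional fitting versus DMSO.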
Take `CCCCOCCOCCOC(C)=O`: the compound was classed as inactive.

For the compound `CC1=CCC2CC1C2(C)C` (stereo not given), the compound was called inactive.

For the compound `c1ccc2cnccc2c1`, the result was inactive.

With `CCCCCCCCCCCCc1ccc(O)cc1`, the outcome was inactive.

Turning to `O=C(C=Cc1ccccc1)OCCc1ccccc1`, the call was inactive.

As to `CCC(C)N` (stereo not given), the call was inactive.

`CCCCCCOC(=O)CCCCC(=O)OCCCCCC`: the outcome was inactive.

Consider `CCCC/C=C/C=C\C=O`, for which the call was inactive.

In the case of `Oc1c(Cl)cc(Cl)c(Cl)c1Cl`, the compound was classed as inactive.

`CN(C)c1ccc2nc3ccc(=[N+](C)C)cc-3sc2c1`: the result was inactive.

As to `CCC(=O)C1CC(C(C)C)CC=C1C` (stereo not given), the call was inactive.

As for `O=C1CCCCCCCCCCCN1`, the result was inactive.

With `CC(=O)OCC=C(C)C`, the compound was called inactive.

As to `CC(C=O)c1ccccc1` (stereo not given), the compound was called inactive.

With `N=C1C=CC(=C(c2ccc(N)cc2)c2ccc(N)cc2)C=C1`, the compound was called inactive.

For `CO[Si](CCCS)(OC)OC`, the compound was classed as inactive.

Consider `CCCCCCCO`, for which the compound was classed as inactive.

As to `CC1CCC(=O)C1=O` (stereo not given), the result was inactive.

On to `CCOC(=O)c1ccc(C)cc1`, for which the compound was classed as inactive.

`CC(C)(C)N`: the compound was called inactive.

As for `COC(Cc1ccccc1)OC`, the compound was classed as inactive.

Take `CC1(C)CCC[C@]2(C)[C@H]3CC(=O)O[C@]3(C)CC[C@@H]12`: the compound was classed as inactive.

Turning to `CCOC(=O)[C@H](O)[C@@H](O)C(=O)OCC`, the compound was called inactive.

On to `CCCC=C(C=O)CC`, for which the compound was called inactive.

On to `CC(C)c1cc(C(C)C)cc(C(C)C)c1`, for which the half-maximal activity concentration (AC50) is 59.5 µM (active).

In the case of `O=C(O[C@@H]1Cc2c(O)cc(O)cc2O[C@@H]1c1cc(O)c(O)c(O)c1)c1cc(O)c(O)c(O)c1`, the outcome was inactive.

On to `CC1=NN(c2ccc(S(=O)(=O)O)cc2)C(=O)C1N=Nc1ccccc1` (stereo not given), for which the result was inactive.

As to `CC(=O)CCC=C(C)C`, the compound was called inactive.

As for `COc1ccc(C(=O)/C(Br)=C\C(=O)O)cc1`, the compound was classed as inactive.

`CCOC(=O)CC(=O)c1ccccc1`: the outcome was inactive.

Consider `CC(c1cc(C(C)(C)C)cc(C(C)(C)C)c1O)c1cc(C(C)(C)C)cc(C(C)(C)C)c1O`, for which the compound was called inactive.

For the compound `Cc1ccc(C)c(OCCCC(C)(C)C(=O)O)c1`, the compound was called inactive.

With `Nc1cccc(N)n1`, the call was inactive.

For the compound `Cc1cc(C)c(C=O)c(C)c1`, the AC50 was 3.85 µM (active).

Turning to `CC1C(C)(C)C2=C(C(=O)CCC2)C1(C)C` (stereo not given), the outcome was inactive.

For the compound `CCN1CCCC1=O`, the compound was classed as inactive.

On to `Oc1ccc(-c2ccccc2)c(Cl)c1`, for which the compound was called inactive.

Turning to `CCCCCCCCCC(C)=O`, the compound was classed as inactive.

For the origin of these results see PubChem BioAssay (EPA / NIEHS).
